# Screening results (PubChem BioAssay)
# CYP2C9 inhib: blocks human cytochrome P450 2C9 | CYP2C9 Supersomes, luciferin-H conversion, luminescence | inhibition, % at 5 µM | P11712 | AID 777 | 96,000 tested, 20% active;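 active = blocking of liver enzyme CYP2C9 beyond about 50% at 5 µM, limit read from the data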
# PLAP activator: activators of human placental alkaline phosphatase | P05187 | purified PLAP enzyme, luminescent substrate read-out; active compounds read high | activation fold at 20 µM | 96,000 tested, 1.2% active | AID 696; in the data active = activation fold above about 2
# Target sequence (P05187 whole entry, looked up): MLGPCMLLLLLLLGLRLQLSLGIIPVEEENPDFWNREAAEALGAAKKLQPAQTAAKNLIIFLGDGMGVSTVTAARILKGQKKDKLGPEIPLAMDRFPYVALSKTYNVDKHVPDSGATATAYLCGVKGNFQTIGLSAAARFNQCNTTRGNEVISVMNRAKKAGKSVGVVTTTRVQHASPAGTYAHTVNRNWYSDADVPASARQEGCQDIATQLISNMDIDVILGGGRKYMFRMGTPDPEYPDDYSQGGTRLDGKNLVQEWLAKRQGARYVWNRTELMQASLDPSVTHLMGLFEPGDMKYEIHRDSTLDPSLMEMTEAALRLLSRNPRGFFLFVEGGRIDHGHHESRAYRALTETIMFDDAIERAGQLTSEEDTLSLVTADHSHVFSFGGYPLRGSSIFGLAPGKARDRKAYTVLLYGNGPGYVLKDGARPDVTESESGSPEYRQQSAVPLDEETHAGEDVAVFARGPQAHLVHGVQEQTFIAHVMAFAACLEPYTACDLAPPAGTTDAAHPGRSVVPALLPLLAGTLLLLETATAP
# CYP2C9 activ: activators of human CYP2C9 | activation factor at 5 µM | recombinant CYP2C9, luciferin-H conversion, luminescence; active compounds read high; factor 1 = untreated enzyme, 0 = blocked | P11712 | 96,000 tested, 1.4% active;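 active = activation factor of 2 or more for CYP2C9 at a 5 µM dose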
# CYP2C19 act: increases human CYP2C19 enzyme activity; recombinant CYP2C19, luciferin-H EGE luminescence; active compounds read high; 0 = fully inhibited enzyme, 1 = untreated enzyme; 96,000 tested, under 10 active; activation factor at 5 µM; P33261; AID 1025;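 active = activation factor of at least 2 at 5 µM in the primary screen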
# CYP2C19 inhib: inhibitors of human CYP2C19; 96,000 tested, 21% active; inhibition, % at 5 µM; CYP2C19 Supersomes, luciferin-H EGE luminescence, 30 min; AID 778; P33261;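 active = CYP2C19 inhibition above a set limit at 5 µM in the primary screen, cut at about 50% in these data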
# Hits are given with their value; 0 = inactive; - = no result shown. Hits are enriched below; roughly 31% of the tested compounds scored in any of these assays.
SMILES,CYP2C9 inhib,PLAP activator,CYP2C9 activ,CYP2C19 act,CYP2C19 inhib
CC(=O)N(CN1C(=O)c2ccc([N+](=O)[O-])cc2C1=O)c1ccc(F)cc1,0,0,0,0,0
COc1cccc(-c2nc(NC(C)(C)C)c3ccccc3n2)c1O,84,0,0,0,0
Cc1ccc(CN2CCN(CC(=O)NC(C)c3ccc4c(c3)OCCO4)C2=O)cc1 (stereo unspecified),0,0,0,0,0
C1CNCCOCCNCCN1,0,0,0,0,0
CC(C)COC(=O)C1[C@H]2C(=O)N(Cc3cccs3)C[C@]23C=C[C@H]1O3 (stereo partly specified),0,0,0,0,0
CC1CCN(C(=O)C(Cc2ccccc2)NS(=O)(=O)c2ccc3c(c2)oc(=O)n3C)CC1 (stereo unspecified),0,0,0,0,0
O=C(C1Cc2ccccc2CN1S(=O)(=O)c1ccc(F)cc1)N1CCCCC1 (stereo unspecified),0,0,0,0,0
COc1ccc(Cl)cc1Nc1nc(-c2sc(NC(=O)c3ccccc3)nc2C)cs1,68,0,0,0,0
Cc1nnsc1NC(=O)OCc1ccccc1Cl,0,0,0,0,76
COc1ccc(N=Cc2ccc[nH]2)cc1,0,0,0,0,0
N=c1c2c3c(sc2nc2n1CCCCC2)CCCCC3,0,0,0,0,0
CCc1nccn1S(=O)(=O)c1ccc(OC)c(OC)c1,0,0,0,0,76
O=C(COC(=O)c1cccc(C(=O)OCC(=O)NC2CCCCC2)n1)NC1CCCCC1,0,0,0,0,0
COc1ccc2[nH]c(=O)c(CN(C(=O)c3ccncc3)C(C)(C)C)cc2c1,0,0,0,0,0
Cc1onc(-c2c(F)cccc2Cl)c1C(=O)NCc1cccs1,84,0,0,0,85
O=C(c1ccc(S(=O)(=O)N2CCCC2)cc1)N1CCCc2ccccc21,88,0,0,0,97
COc1ccc(OCC(=O)Nc2cc(-c3nn(C)c(=O)c4ccccc34)ccc2OC)cc1,0,0,0,0,0
Cc1nc(SCC(=O)c2ccc(Cl)cc2)c([N+](=O)[O-])[nH]1,0,0,0,0,53
COc1ccc(-n2c(C)nn(C)c2=O)cc1,0,0,0,0,0
O=C1C2C3CCCC3=C3CCCC3C2C(=O)N1c1ccc(Cl)cc1 (stereo unspecified),53.7,0,0,0,75.4
CCc1ccc(/C=C/C(=O)c2c(C)cc(C)[nH]c2=O)cc1,0,0,0,0,80
CCOc1ccccc1-c1cc(-c2ccccc2)nc2c1c(=O)n(C)c(=O)n2C,0,0,0,0,0
COc1ccc(S(=O)(=O)N2CCCC(C(=O)NCc3ccncc3)C2)cc1 (stereo unspecified),99,0,0,0,99
Cn1c(=O)n(CCCOc2ccc(Cl)cc2)c2ccccc21,0,0,0,0,76
CCN(CC)S(=O)(=O)c1ccc(NS(=O)(=O)c2ccc(C)c(C)c2)cc1,99.4,0,0,0,97.6
SMILES,CYP2C9 inhib,PLAP activator,CYP2C9 activ,CYP2C19 act,CYP2C19 inhib
Cc1cc(-c2ccccc2)nn1-c1nc2c(c(=O)[nH]c(=O)n2C)n1C,0,0,0,0,0
CCn1c2ccccc2c2nnc(SCC(=O)NCc3cccs3)nc21,0,0,0,0,95.9
CCCCN1c2ccccc2N(CCCO)c2cc(C)nnc21,65,0,0,0,0
COc1ccc(CN(CCC#N)C(=S)NC(=O)c2ccccc2)cc1,91.7,0,0,0,0
O=C(CN1C(=O)COc2ccccc21)c1cccc(Cl)c1,93,0,0,0,99
O=C(NC1CCCCC1)C(c1ccccc1)N(C(=O)Cc1ccsc1)c1ccccc1 (stereo unspecified),0,0,0,0,0
COc1cccc2c(=O)n(CC(=O)Nc3ccccc3F)ccc12,0,0,0,0,0
O=C(c1nn2c(C(F)(F)F)cc(-c3ccco3)nc2c1Br)N1CCCc2ccccc21,76,0,0,0,79
COc1ccc(C(CNC(=O)CN2C(=O)NC3(CC(C)CC(C)(C)C3)C2=O)N2CCOCC2)cc1 (stereo unspecified),0,0,0,0,0
COc1ccc(Cl)cc1C(=O)Nc1ccc2c(c1)OCO2,0,0,3.3,0,59.3
O=C(NNC1=C(C(=O)C(F)(F)F)CCC1)c1ccc(Cl)cc1,50.4,0,0,0,0
COc1ccc2c(c1)[nH]c1c(=O)n(Cc3ccco3)cnc12,0,0,0,0,0
O=c1[nH][nH]c(-c2ccccc2)c1C=Nc1ccccc1Cl,0,0,0,0,88
Cc1ccc(C(=O)N2CCN(C)CC2)cc1S(=O)(=O)N1CCCCC1,0,0,0,0,0
C=CCn1c(SCc2cc(=O)n3ccsc3n2)nc2sc(C)c(C)c2c1=O,0,0,0,0,0
Cc1cc(C)cc(-n2nnnc2-c2cn(C)nc2C(F)(F)F)c1,0,0,0,0,75
Cc1cc(C)nc(NS(=O)(=O)c2ccc(-n3cccc3)cc2)n1,0,0,0,0,0
CCn1c(SCC(=O)N2CCCC2)nc2c1c(=O)n(C)c(=O)n2C,0,0,0,0,0
OC1CCCN(Cc2ccccc2)C1 (stereo unspecified),0,0,0,0,0
CN=C1SC(CC(=O)Nc2sc(C)c(C)c2C(=O)OC)C(=O)N1C (stereo unspecified),58,0,0,0,0
Cc1cc(C)nc(N2CCCC(C(=O)Nc3nc4ccc(S(C)(=O)=O)cc4s3)C2)n1 (stereo unspecified),83.4,0,0,0,87.1
CSCC[C@@H](C(=O)NCc1cccs1)N1Cc2ccccc2C1=O,0,0,0,0,59
Cc1c(S(=O)(=O)N2CCN(C(=O)c3ccco3)CC2)c(=O)n(C)c(=O)n1C,0,0,0,0,0
Cc1ccccc1C(=O)NC(=S)Nc1ccc(S(=O)(=O)N(C)c2ccccc2)cc1,82,0,0,0,87
O=C(CN(c1ccc(F)cc1)S(=O)(=O)c1ccc2c(c1)OCCO2)NCc1cccnc1,84.0,0,0,0,93.9
SMILES,CYP2C9 inhib,PLAP activator,CYP2C9 activ,CYP2C19 act,CYP2C19 inhib
O=C(NCc1ccc2c(c1)OCO2)C1CC(=O)N(c2ccc(O)cc2)C1 (stereo unspecified),0,0,2.1,0,0
COc1ccc(OC)c(NC(=O)c2cn(C)c(=O)c3cc(OC)c(OC)cc23)c1,74,0,0,0,0
O=[N+]([O-])c1ccc(N2N=C(c3ccco3)CC2c2ccccc2)cc1 (stereo unspecified),78,0,0,0,0
CCC(C)N1C(=O)CCC1C(=O)N1CCN(c2ccccc2F)CC1 (stereo unspecified),0,0,0,0,0
CC(C)CC(=O)N1CCN(Cc2ccc3c(c2)OCO3)CC1,0,0,0,0,0
COc1ccccc1N1CCN(C(CNS(=O)(=O)c2cccs2)c2cccnc2)CC1 (stereo unspecified),0,0,0,0,57
COC(=O)c1ccccc1NC(=O)c1nc2nc(C)cc(C(F)F)n2n1,0,0,0,0,0
Clc1ccc(/C=N/Nc2nnc(-c3ncc[nH]3)c3ccccc23)cc1,0,0,0,0,0
O=C(NCCCN1CCOCC1)c1ccc(Cl)c(S(=O)(=O)N2CCCCCC2)c1,0,0,0,0,0
